MCF10A rerep: inducers of DNA re-replication in MCF 10A breast cells | MCF 10A DNA re-replication, Hoechst nuclear intensity, 48 h | Potency, µM (titrated, usually from 46.1 µM), inactives show at the highest dose activity, positive = re-replication, actives largely listed as activators | 350,000 compounds, 2.9% hits; note: potency is the fitted concentration of half-maximal effect; % of control where 0% means no effect; nearly all actives have a fitted effect of over 50% in size
TDP1 cell noCPT: qHTS for Inhibitors of human tyrosyl-DNA phosphodiesterase 1 (TDP1): qHTS in cells in absence of CPT | DT40 Tdp1-/- hTDP1 cells, no CPT, ATP luminescence, 48 h | Potency, µM (top dose mostly 46.2 µM), for the others: at the highest dose activity change, negative = growth inhibition, usual class: inhibitors | 420,000 compounds, 15% hits | AID 686978, 2013; note: potency is the fitted concentration of half-maximal effect; % is set by controls: 0 for no effect and ±100 for the full control effect; nearly all actives have a fitted effect of over 55% in size
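Chicken DT40 Tdp1-/- cells stably complemented with human TDP1 were seeded at 400 cells/well with DMSO in place of 20 nM camptothecin. After compound pinning, cells grew at least 48 hr at 37 °C; viability read by CellTiter-Glo luminescence.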
SW480 rereplic: induces DNA re-replication in SW480 colon adenocarcinoma cells; AID 624297; SW480 DNA re-replication, Hoechst DNA content imaging, 48 h; Potency, µM (doses to about 46.1 µM), for the others: top-dose re-replication activation, usual class: activators; 340,000 compounds, 1.8% hits; note: potency is the fitted concentration of half-maximal effect; % of control where 0% means no effect; nearly all actives have a fitted effect of over 55% in size
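DNA re-replication was detected as more nuclei of elevated Hoechst intensity after 48 hr exposure to compound (23 nL pinned per well of 250 cells).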
IL1B secr inh: inhibitors of inflammasome signaling (IL-1 beta secretion); THP-1 LPS/ATP IL-1B secretion, AlphaLISA, 16 h; hits give low values; activity change, % at 57.5 µM; 360,000 compounds, 4.7% hits; AID 743279; in the data active = activity change below about -50%; inconclusive = mostly about -30% to -49%; note: % is set by controls: 0 for no effect and ±100 for the full control effect
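Secreted IL-1B measured by AlphaLISA bead assay after 16 h compound exposure of THP-1 cells; compounds (final up to 57.5 uM) added 1 h before LPS (250 ng/mL) and ATP (1.25 mM) stimulation; lower signal means less secretion.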
TDP1 cell CPT: growth inhibition of DT40 Tdp1-/-;hTDP1 cells with camptothecin (screen for TDP1 inhibitors). Potency, µM (doses to about 46.2 µM), for inactives: top-dose activity change, negative = growth inhibition, most hits filed as inhibitors. 420,000 compounds, 12% hits. AID 686979. chicken DT40 Tdp1-/-;hTDP1 cells + 20 nM CPT, ATP luminescence, 48 h; note: potency is the fitted concentration of half-maximal effect; % is set by controls: 0 for no effect and ±100 for the full control effect; nearly all actives have a fitted effect of over 55% in size
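Chicken DT40 Tdp1-/- cells complemented with human TDP1, 400 cells/well, exposed to compounds plus 20 nM camptothecin for at least 48 h at 37 C; viability read as ATP content by CellTiter-Glo luminescence.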
Chronic BCR inh: blocks chronic active B-cell receptor signaling. ABC-DLBCL IkBa-CBG/CBR reporter, luminescence ratio, 4 h. Potency, µM (doses to about 46.1 µM), for inactives: top-dose activity change, negative = inhibition, hits mostly inhibitors. 340,000 compounds, 0.05% hits; active = well fitted inhibition curve with a large enough effect in the signal ratio, with a control signal flat, not every such curve was filed as active; inconclusive = small, poorly fitted or top-dose-only effect, or effect the other way, or a change in a side signal; the % refers to the signal ratio;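 note: potency is the fitted concentration of half-maximal effect; plate controls were basal doxycycline-induced cells for no effect and cells given 10 µM MG132 for full effect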
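TMD8 human ABC-DLBCL cells with doxycycline-inducible IκBα–green luciferase fusion and unfused red luciferase, in 0.5% FBS medium; compounds up to 46 uM, 4 h at 37C. Green/red luminescence ratio, filter-overlap corrected, fitted to concentration-response curves.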
Active calls of the source: *; ? = inconclusive; . = not tested or not shown; [ ] = remark or other dose. Only some compounds are listed: those with a hit (about 19% of all), similar ones and a draw of the others. Unless noted, calls come from the whole dose curve; as a rule, active = well fitted curve in the direction sought with a large enough effect; inconclusive = small, poorly fitted or top-dose-only effect, or another doubt; inactive = no such curve, though single readings can be large; an effect the other way counts as inactive or inconclusive.

SMILES | MCF10A rerep | TDP1 cell noCPT | SW480 rereplic | IL1B secr inh | TDP1 cell CPT | Chronic BCR inh
CC(=O)c1cccc(NC(=O)CSc2nc3ccccc3c(=O)n2CCCN2CCOCC2)c1 | 18% | ? | -11% | -11 | -21% | 0%
CCC(=O)c1ccc(OCc2ccc(C(=O)OC)cc2)c(OC)c1 | -10% | ? | -5% | -14 | 4% | ?
COc1ccc2oc(C(=O)OCC(=O)N3CCC(C)CC3)c(C)c2c1 | -1% | -16% | -4% | -55* | ? | 3%
Cc1ccc(C2C3=C(CC(C)(C)CC3=O)NC3=C2C(=O)c2ccccc23)cc1 (configuration not stated) | 3% | 18µM* | -4% | -57* | 21µM* | ?
COc1cc(Cl)c(NS(=O)(=O)c2ccc(-c3ccc(=O)[nH]n3)o2)c(OC)c1 | -3% | 26% | 3% | -10 | -2% | 0%
CCn1ccc2c(OCC(=O)Nc3ccc(OC)cc3OC)cccc2c1=O | . | 6.5µM* | . | . | ? | 19%
CC(C)C1OC(c2cccc(NC(=O)c3cccs3)c2)OCC1(C)C (configuration not stated) | ? | 23µM* | 1% | -75* | ? | -5%
COc1cccc(Cn2c(=O)n(Cc3ccco3)c(=O)c3oc4ccccc4c32)c1 | . | 23µM* | . | . | ? | .
C=CCC[C@H](Cc1ccc(F)cc1)C(=O)OC[C@H](C)NC(=O)[C@@H](CC=C)CC(=O)N[C@H](CO)Cc1ccccc1 | 2% | ? | -3% | -2 | ? | 0%
CC(C)CC(N)c1csc(Nc2ccccn2)n1 (configuration not stated) | . | ? | . | -50* | 15µM* | .
COc1cc(N=Nc2ccc(Br)cc2)cc(C=O)c1O | . | 4.6µM* | . | -20 | 5.2µM* | .
O=C(c1ccco1)N(CCCN1CCOCC1)c1nc(-c2ccc(F)cc2)cs1 | 3% | 16µM* | ? | -88* | 23µM* | 3%
C=CCNCCCCOc1ccc(OCc2ccccc2)cc1 | ? | 23µM* | 21µM* | -51* | ? | ?
CC(CN(C)C)CN1c2ccccc2S(=O)(=O)c2ccccc21 (configuration not stated) | . | -11% | . | . | -3% | .
COc1ccccc1C(=O)Nc1ccc(CN2CCCCC2)cc1 | 28% | -8% | -7%[9.22 µM] | -4 | 20% | 10%
O=C(CSc1nc2ccccc2n1CCc1ccccc1)N1CCOCC1 | 5% | ? | -8% | -10 | ? | ?
Cc1cc(C(=O)Nc2ccc(Br)cn2)sc1C | 16% | -12% | 1% | -16 | -17% | ?
CC(=O)c1cccc(NS(=O)(=O)c2ccc3[nH]c4c(c3c2)CCCCCC4)c1 | . | 21µM* | . | . | ? | .
Cc1cccc(NC(=O)c2sc(Cl)nc2-c2ccccc2)c1 | 26% | 18µM* | -3% | 0 | ? | ?
COc1ccccc1-c1ccnc(-n2ncc(C(=O)NCc3cccc(C)n3)c2C)n1 | . | -2% | . | . | 0%[9.04 µM] | .
Cc1ccc(C(=O)CN(CCC(=O)O)C(=O)c2ccncc2)cc1 | -9% | 9% | 2% | 16 | -2% | 6%
C=C[C@]1(C)C=C2C(=O)[C@@]3(O)OC(=O)[C@@]4(CCCC(C)(C)[C@H]34)[C@@]2(O)CC1 | . | 1.6µM* | . | -113* | 0.65µM* | .
COCC(=O)N1CCN(c2cccc(C(F)(F)F)c2)CC1 | 6% | -23% | 10% | 0 | ? | ?
CC(=O)N(Cc1cccnc1)c1nc2c(C)cc(C)cc2s1 | . | ? | . | . | ? | -10%
CC(=O)N1CCC2(CCN(Cc3ccncc3)CC2)CC1 | . | -4% | . | . | 17% | .
SMILES | MCF10A rerep | TDP1 cell noCPT | SW480 rereplic | IL1B secr inh | TDP1 cell CPT | Chronic BCR inh
O=C(NCCN1CCN(c2cccc(Cl)c2)CC1)Nc1ccccc1 | -16% | 15µM* | 1% | -17 | ? | ?
O=c1[nH]c(-c2ccccc2O)nc2ccccc12 | . | -13%[9.04 µM] | . | . | 5%[9.04 µM] | .
O=C(CN1CCN(S(=O)(=O)c2ccccc2)CC1)Nc1ccnn1C1CCCC1 | -3% | ? | -5% | -6 | -28% | 6%
CCN(CC)CCn1c(=N)n(CC(=O)c2ccc(C)cc2)c2ccccc21 | ? | 13µM* | -5% | -59* | 16µM* | -1%
COC(=O)c1ccc(NC(=O)CSc2ccc(-c3sc(-c4ccccc4)nc3C)nn2)cc1 | . | 12µM* | . | . | ? | .
COc1ccc(COC(=O)C2=C(C)NC(=O)CC2c2cccc(Cl)c2Cl)cc1 (configuration not stated) | . | -6% | . | . | -16% | .
CN1CCN(c2oc(-c3ccccc3)nc2S(=O)(=O)c2ccc(Br)cc2)CC1 | 14% | ? | ? | ? | 16µM* | -14%
O=C(CSc1ccccn1)N1CCNC1=O | 1% | 4% | 2% | 1 | 26% | 5%
C/C(=N\NC(=O)C1(C)CC1(Br)Br)c1cccc(NC(=O)C2CCC2)c1 (configuration not stated) | 3% | 26µM* | -4% | 13 | 18µM* | -1%
O=C(NC1CCCCC1)c1cc2nc(-c3ccco3)cc(C(F)(F)F)n2n1 | -3% | 18µM* | 15% | -6 | 21µM* | -5%
CCN(CC)C(=O)Cn1c(=O)n(-c2ccc(Cl)c(Cl)c2)c(=O)c2c(C)c(C(=O)N(CC)CC)sc21 | . | 16% | . | . | 6% | 8%
COc1ccc(Cn2cc(CN3CC(N4CCN(C5CCN(C)CC5)CC4)CS3(=O)=O)nn2)cc1 (configuration not stated) | . | 2% | . | 0 | 1% | .
CCC(C)n1c(=O)c2sccc2n2c(CCCC(=O)N3CCC(C(N)=O)CC3)nnc12 (configuration not stated) | 1% | -2% | 7% | 0 | -1% | 2%
CS(=O)(=O)N1CCC(C(=O)Nc2ccc(Cl)cc2Cl)CC1 | . | 0% | . | -18 | 8% | .
Cc1cc(OCC(=O)NCC(C)C)cc(C)c1Br | ? | -22% | 2% | -10 | ? | ?
Cc1ccc(-c2csc3ncnc(Sc4nnc(CN5CCCCCC5=O)o4)c23)cc1 | 15µM* | 6.5µM* | ? | -98* | 4.1µM* | ?

Screens as filed in PubChem.
